Measured values as given in PubChem BioAssay AID651702 (NMMLSC, 2012).
The whole screen tested about 360,000 compounds, of which about 2,400 (0.67%) were called active. The sample holds actives, similar compounds and a random draw of the others, so the mix is not that of the screen. A number with no mark means an inactive call.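 How the source made its calls: active means inhibition above about 55% (limit read from the data); inconclusive means no clear call, values can overlap the other calls; inactive means the rest.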

Assay: LAMP-1 surface exposure blockers, TALL-104 cells – cell-based, flow cytometry, MLPCN library, primary screen (AID 651702)
Conditions: TALL-104 LAMP-1 surface exposure, at 10 µM, stronger effect = higher value
With `CC(=O)OC1C2(CC3N4C(=O)C5(CO)SSC4(CC31O)C(=O)N5C)OC(C)C(C)(C)C2=O` (stereo not given) the inhibition was 74.7% (active).
With `OC1/C(=C/c2ccc(C(F)(F)F)cc2)N2CCC1CC2` (stereo not given) the inhibition was -6.5%.
`O=C(Nc1cccc2ccccc12)N1CCC2(CC1)OCCO2` gave an inhibition of -7.6%.
In the case of `O=C1NC(=O)N(CCc2ccc(F)cc2)C(=O)/C1=C/C=C/c1ccccc1`, the inhibition is reported as 57.4% (active).
`Cc1ccc(CN2CCCC(C(=O)c3ccc4c(c3)OCO4)C2)cc1C` (stereo not given) gave an inhibition of -2.3%.
Compound `COc1ccc(CNCCc2ccc3c(c2)OCO3)c(OC)c1OC` has an inhibition of 5.7%.
For `COc1ccc(Br)cc1CNCCc1cccc(Cl)c1`, the inhibition was 75.9% (active).
With `O=C1NC(=O)N(Cc2ccco2)C(=O)/C1=C\c1ccc(-c2ccc(F)cc2)o1` the inhibition was 76.4% (active).
With `COc1cc(-n2c(=S)[nH]c3ccc(C)cc3c2=O)c(Cl)cc1Cl` the inhibition was 1.2%.
`CNCC[C@H](Oc1ccc(C(F)(F)F)cc1)c1ccccc1` gave an inhibition of 10%.
For `COc1ccc(-n2c(O)c(C(C)=Nc3ccc4c(c3)CCC4)c(=O)[nH]c2=O)cc1`, the inhibition was -0.2%.
Compound `CN1CCC[C@@H]1CCO[C@](C)(c1ccccc1)c1ccc(Cl)cc1` has an inhibition of 3.8%.
With `O=[N+]([O-])c1ccc(C2C3C(c4ccccc4)=NC4(CCCCC4)N32)cc1` (stereo not given) the inhibition was 0.6%.
Compound `Cc1cccc(NC(=O)N2CC3CC(C2)c2cccc(=O)n2C3)c1` (stereo not given) has an inhibition of -2.7%.
`COC(=O)C1=C(c2ccc(Cl)c(C(F)(F)F)c2)C[C@@H]2CC[C@H]1N2C(=O)NC(C)C` showed an inhibition of -10.7%.
`CCOC(=O)C1CN(C)CCC1=O` (stereo not given) gave an inhibition of -3.9%.
`COc1ccc(CNCCc2c[nH]c3ccccc23)cc1OC` gave an inhibition of 21.9%.
`CCOC(=O)[C@]12Cc3cc(OC)ccc3[C@H]1N(C(C)C)C(=O)c1ccccc12` gave an inhibition of 3.3%.
In the case of `CCOP(=S)(OCC)C(O)CCCCCn1c(=O)c(F)cn(C2CCCO2)c1=O` (stereo not given), the inhibition is reported as 1.5%.
Work on `Cc1cc(N2C(=O)C3CCCN3C2c2ccc(Cl)c(Cl)c2)no1` (stereo not given) yielded an inhibition of 1.1%.
Compound `O=C(CCCn1c(=O)[nH]c2cc(Cl)ccc2c1=O)N1CCC2(CC1)OCCO2` has an inhibition of 2%.
With `COCc1cc(OC(=O)N(C)C)nc(-c2ccc(C)c(Cl)c2)n1` the inhibition was -8.4%.
For `O=c1[nH]c(CN2CC=C(c3ccccc3)CC2)nc2scc(-c3cccs3)c12`, the inhibition was -1.3%.
In the case of `CCCCCCCCCCCCn1ccc(=N)cc1`, the inhibition is reported as 27.1%.
`CN1CCC(OC(=O)c2cccc(F)c2)CC1` gave an inhibition of -4.7%.
In the case of `CCOC(=O)[C@]12Cc3ccccc3[C@H]1N(C1CCCCC1)C(=O)c1cc(OC)ccc12`, the inhibition is reported as 57.3% (active).
Compound `O=C(CCNS(=O)(=O)c1ccccc1)Nc1ccc(Cl)cc1C(=O)c1ccccc1` has an inhibition of -5.4%.
`COc1ccccc1CN1CCN(C(=O)Cc2ccccc2)CC1` showed an inhibition of 24.2%.
In the case of `CCOc1ccc(-c2cc(C)[n+](CCN(CC)CC)c(-c3ccc(OCC)cc3)c2)cc1`, the inhibition is reported as 77.5% (active).
`Cc1cccc(OP(=O)(Oc2cccc(C)c2)OC(c2ccccc2)C(F)(F)F)c1` (stereo not given) gave an inhibition of 0.4%.
